Results from PubChem BioAssay (NCATS).
Records with an inconclusive call do not appear. Where a call stands in place of a potency, no number is given. Calls of active or inactive are those of the source. Calls come from the whole dose curve; as a rule, active = well fitted curve in the direction sought with a large enough effect; inconclusive = small, poorly fitted or top-dose-only effect, or another doubt; inactive = no such curve, though single readings can be large or run the other way.
Potency is the fitted concentration of half-maximal effect.

These compounds were tested against Ferritin light chain (Equus caballus) (UniProt P02791) (assay: qHTS Validation Assay for Identification of Novel General Anesthetics (AID 2323)). Conditions: horse apoferritin, anesthetic-site fluorescent probe displacement; series mostly up to 76.9 µM.
Sequence of Ferritin light chain (Equus caballus) (P02791 2-175 limits assumed): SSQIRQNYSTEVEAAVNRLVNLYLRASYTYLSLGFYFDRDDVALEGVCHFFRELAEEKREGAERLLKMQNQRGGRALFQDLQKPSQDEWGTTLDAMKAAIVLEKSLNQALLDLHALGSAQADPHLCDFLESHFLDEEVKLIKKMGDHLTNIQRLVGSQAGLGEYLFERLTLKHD
Text: Source: NIH Chemical Genomics Center [NCGC]
Assay Submitter: Roderic Eckenhoff, University of Pennsylvania
Screening Center PI: Christopher P. Austin, NIH
Probe Development: NIH Chemical Genomics Center [NCGC]
Anesthetic development has remained a largely empirical process. There are growing concerns about the cognitive effects of known general anesthetics and acceleration of the onset of neurodegenerative disease. The compounds' toxicity and multiple specific binding targets in the mammalian brain [4] has made them less attractive as drug leads. In this assay, a GABAergic mimetic model system, apoferritin and a profluorescent 1-aminoanthracene ligand (1-AMA), was used to construct a competitive binding assay for identification of novel general anesthetics. The assay was validated for 1-AMA using other known anesthetics, such as isoflurane (CID:3763) and propofol (CID: 4943), [6].
[1] S.L. Bianchi, T. Tran, C. Liu, S. Lin, Y. Li, J.M. Keller, R.G. Eckenhoff, and M.F. Eckenhoff, Brain and behavior changes in 12-month-old Tg2576 and nontransgenic mice exposed to anesthetics. Neurobiol Aging 29 (2008) 1002-10.
[2] Z. Xie, Y. Dong, U. Maeda, R.D. Moir, W. Xia, D.J. Culley, G. Crosby, and R.E. Tanzi, The inhalation anesthetic isoflurane induces a vicious cycle of apoptosis and amyloid beta-protein accumulation. J Neurosci 27 (2007) 1247-54.
[3] P. Honegger, and J.M. Matthieu, Selective toxicity of the general anesthetic propofol for GABAergic neurons in rat brain cell cultures. J Neurosci Res 45 (1996) 631-6.
[4] M.F. Eckenhoff, K. Chan, and R.G. Eckenhoff, Multiple specific binding targets for inhaled anesthetics in the mammalian brain. J Pharmacol Exp Ther 300 (2002) 172-9.
[5] C.A. Butts, J. Xi, G. Brannigan, A.A. Saad, S.P. Venkatachalan, R.A. Pearce, M.L. Klein, R.G. Eckenhoff, and I.J. Dmochowski, Identification of a fluorescent general anesthetic, 1-aminoanthracene. Proc Natl Acad Sci U S A 106 (2009) 6501-6.
[6] W.A. Lea, J. Xi, A. Jadhav, L. Lu, C.P. Austin, A. Simeonov, and R.G. Eckenhoff, A high-throughput approach for identification of novel general anesthetics. PLoS One 4 (2009) e7150.
Three uL of reagents (free 1-AMA (50% saturated solution of 1-aminoanthracene
in PBS) in columns 3, 4 as negative control and 1-AMA/apoferritin mixture (10 uM horse-spleen apoferritin in 50% saturated 1-aminoanthracene in PBS) in columns 1, 2, 5-48) was dispensed into 1536-well Greiner black assay plates. Compounds (23 nL) were transferred via Kalypsys pintool equipped with 1,536-pin array (10 nL slotted pins, V&P Scientific, San Diego, CA). Titration of the positive control, propofol, were delivered via pin transfer from separate control plates to the 2nd column of each assay plate. The starting concentration of the control, dissolved in DMSO, was at 160 mM, followed by two-fold dilution points in duplicate, for a total of 16 concentrations. The plates were incubated for 10 min at room temperature, and then read on an EnVision HTS multilabel reader (Perkin-Elmer, Waltham, MA) (end point read, 3 min/plate) using Fura2 BFP excitation filter (380 nm, bandwidth 10 nm) and fluorescein emission filter (535 nm, bandwidth 25 nm) set. A LANCE/DELFIA dichroic mirror with a cutoff wavelength at 400 nm was used to maximize signal accuracy and strength. Vehicle-only plates, with DMSO being pin-transferred to the entire column 5-48 compound area, were inserted uniformly at the beginning and the end of each library in order to monitor for and record any shifts in the background. Activity was computed as the normalized fluorescence response relative to free 1-AMA and 1-AMA/apoferritin complex values. Concentration-effect relationships were derived by using curve fitting algorithms developed in-house (http://ncgc.nih.gov/pub/openhts/). A four parameter Hill equation was fitted to the concentration-response data by minimizing the residual error between the modeled and observed responses.
With `CC1CCN=C(N)S1` (stereo not given) the Potency was “inactive”.
In the case of `O=C(O)/C=C/c1ccc(O)c(O)c1`, the Potency was “inactive”.
For `NCCCNCCCCNCCCN`, the Potency was “inactive”.
For `CCCCCCC/C=C\CCCCCCCCC(=O)O`, the Potency was 31.6 µM (active).
`CN1CCC2(CCN3CCc4c(oc5ccccc45)C3C2)N(C)C1=O` (stereo not given) was tested, and the Potency was “inactive”.
With `NC1CONC1=O` (stereo not given) the Potency was “inactive”.
In the case of `C#CCn1c(=O)c2c(ncn2C)n(C)c1=O`, the Potency was “inactive”.
For `N=C(N)c1ccc(N)cc1`, the Potency was “inactive”.
`O=C(O)CCC(=O)N1CCCC1C(=O)O` (stereo not given) was tested, and the Potency was “inactive”.
For `CC1C(=O)N(C)C(=O)c2nc[nH]c21` (stereo not given), the Potency was “inactive”.
For `CCCn1c(=O)c2c(ncn2C)n(CCC)c1=O`, the Potency was “inactive”.
In the case of `NC(N)=N[C@@H](CCC(=O)O)C(=O)O`, the Potency was “inactive”.
`COC1(C2=NCCN2)COc2ccccc2O1` (stereo not given) was tested, and the Potency was “inactive”.
`Cc1ccc([N+](=O)[O-])cc1S(=O)(=O)N(C)C` was tested, and the Potency was “inactive”.
With `C[C@@H](NCCc1ccc(O)cc1)[C@@H](O)c1ccc(O)cc1` the Potency was “inactive”.
For `COC(=O)C(C)(N)Cc1ccc(O)cc1` (stereo not given), the Potency was “inactive”.
In the case of `Cc1cccc(C)c1OCC(N)C(C)C` (stereo not given), the Potency was “inactive”.
In the case of `Cn1c(=O)c2c(nc(/C=C/c3cccc(Cl)c3)n2C)n(C)c1=O`, the Potency was “inactive”.
`CCN(CC)CCOC(=O)c1cc(Cl)c(N)cc1OC` was tested, and the Potency was “inactive”.
In the case of `CCCCS(=N)(=O)CC[C@H](N)C(=O)O` (stereo not given in full), the Potency was “inactive”.
For `O=C1NC(=O)c2cc(Nc3ccccc3)c(Nc3ccccc3)cc21`, the Potency was “inactive”.
With `COc1ccccc1N1CCN(CCCCN2C(=O)c3ccccc3C2=O)CC1` the Potency was “inactive”.
`CN(C)CCC(c1ccc(Br)cc1)c1ccccn1` (stereo not given) was tested, and the Potency was “inactive”.
For `O=C(O)C1=CC(=C(c2ccc(O)c(C(=O)O)c2)c2ccc(O)c(C(=O)O)c2)C=CC1=O`, the Potency was “inactive”.
For `O=C1OC(=O)C2C3CCC(O3)C12` (stereo not given), the Potency was “inactive”.
For `CC(N)(Cc1ccc(O)c(O)c1)C(=O)O` (stereo not given), the Potency was “inactive”.
In the case of `O=c1onc2n1-c1cc(Br)ccc1OC2`, the Potency was “inactive”.
With `NCCCCN` the Potency was “inactive”.
For `N[C@@H](CCCC(=O)O)C(=O)O`, the Potency was “inactive”.
`C=CCn1c(=O)c2c(nc(-c3ccc(S(=O)(=O)O)cc3)n2C)n(C)c1=O` was tested, and the Potency was “inactive”.
With `CC[C@@H]1Cc2cc(O)ccc2C2=C1c1ccc(O)cc1C[C@H]2CC` the Potency was “inactive”.
In the case of `CCCCOC(=O)NS(=O)(=O)c1sc(CC(C)C)cc1-c1ccc(Cn2c(CC)nc3c(C)cc(C)nc32)cc1`, the Potency was “inactive”.
In the case of `O=[N+]([O-])c1cccc2c(Br)[nH]nc12`, the Potency was “inactive”.
`Cc1cccc(C2CN(C)CCc3c2cc(O)c(O)c3Cl)c1` (stereo not given) was tested, and the Potency was “inactive”.
`CN1CCN(c2nc3cc(C(F)(F)F)ccc3n3cccc23)CC1` was tested, and the Potency was “inactive”.
`C[C@H](O)C(=O)C1=Nc2c(nc(N)[nH]c2=O)NC1` was tested, and the Potency was “inactive”.
With `NC(=O)c1cc[n+](CC2=C(C(=O)O)N3C(=O)[C@@H](NC(=O)[C@@H](c4ccccc4)S(=O)(=O)[O-])[C@H]3SC2)cc1` the Potency was “inactive”.
For `N[C@@H](Cc1ccc(F)cc1)C(=O)O`, the Potency was “inactive”.
In the case of `CC(=O)NNC(=O)N1Cc2ccccc2Oc2ccc(Cl)cc21`, the Potency was “inactive”.
`[Li+]` was tested, and the Potency was “inactive”.
